# Data reported in PubChem BioAssay (NCI).
# Compounds without any hit were thinned out: in the full panel of roughly 83,000, 20% have a hit.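 In brief: 96-well plates, 48 h treatment, single concentration, percent growth endpoint.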 A number with no mark means an inactive call. Activity calls are given as the source filed them. Rule for the calls: active = growth percent below 10; inactive = the rest.
# Legend:
# Test in all cases: NCI-60 one-dose screen, 48 h (100 = growth as untreated, 0 = no growth, -100 = all killed)
# Details in all cases: 10 µM unless noted
# DU-145 prostate = tested on: DU-145 prostate
# K-562 leukemia = tested on: K-562 leukemia
# MALME-3M melanoma = tested on: MALME-3M melanoma
# MDA-MB-231 breast = tested on: MDA-MB-231 breast
# RXF 393 renal = tested on: RXF 393 renal
# SF-268 CNS = tested on: SF-268 CNS
# SF-295 CNS = tested on: SF-295 CNS
# SF-539 CNS = tested on: SF-539 CNS
# UACC-257 melanoma = tested on: UACC-257 melanoma
# M14 melanoma = tested on: M14 melanoma
SMILES,growth (DU-145 prostate),growth (K-562 leukemia),growth (MALME-3M melanoma),growth (MDA-MB-231 breast),growth (RXF 393 renal),growth (SF-268 CNS),growth (SF-295 CNS),growth (SF-539 CNS),growth (UACC-257 melanoma),growth (M14 melanoma)
COc1ccc2c(c1)C1(C(=O)N2)C(C#N)=C(c2ccccc2)Nc2c1c(-c1ccccc1)nn2-c1ccccc1 (stereo not given),49.8%,70.4%,63.8%,45.1%,64.2%,52.1%,69.7%,-3.82% (active),87.9%,72.2%
C#C[C@@]1(O)[C@@H](CO)O[C@@H](n2cc(I)c3c(N)ncnc32)[C@@H]1O,7.45% (active),6.9% (active),-5.65% (active),2.55% (active),-27.7% (active),28.5%,10.5%,-40.5% (active),44.7%,22.4%
COC(=O)/C=C1\SC(=Nc2cccc(Cl)c2)N(CCc2c[nH]c3ccccc23)C1=O,54.5%,24.3%,45.9%,39.5%,44.8%,49.5%,55.1%,69.9%,37.1%,42.4%
COc1cc2c(cc1OC)C(Sc1ccc(Cl)cc1)c1c(nc(N)c(C#N)c1N)O2 (stereo not given),5.73% (active),0.964% (active),-28.6% (active),-20.1% (active),-65.4% (active),35.7%,43.8%,-21.9% (active),22.5%,-21.2% (active)
Cc1cc(Cl)cc(CN(Cc2ccccc2)Cc2c(O)ccc3ccccc23)c1O,98.1%,101%,96.7%,100%,109%,90.8%,104%,103%,100%,104%
O=C(NC[C@H](O)CN1CCc2ccccc2C1)c1cc(NC2COC2)ncn1,103%,108%,93.3%,94.6%,114%,86%,97.7%,97.4%,116%,92.4%
CCOC(=O)c1ccc(Nc2ncnc3ccc(NC(=O)c4ccccc4)cc23)cc1,105%,71.9%,109%,98.2%,80.7%,91.3%,95.3%,101%,103%,93.8%
COc1cc2c(cc1OCCCOc1cc3c(cc1OC)C(=O)N1CC(F)(F)C[C@H]1C=N3)N=C[C@@H]1CC(F)(F)CN1C2=O,17%,9.11% (active),-57.6% (active),16%,-65.5% (active),30.4%,8.54% (active),-27.9% (active),34.9%,-0.895% (active)
CC(=O)ON1CCCC(P(=O)(OCOC(=O)C(C)(C)C)OCOC(=O)C(C)(C)C)C1=O (stereo not given),10.7%,3.72% (active),-8.77% (active),-6.53% (active),-20.8% (active),1.95% (active),34.5%,11.3%,19.2%,12.9%
N#Cc1c(-c2ccc(F)cc2)nc(N=Nc2c(O)[nH]c3ccccc23)nc1N1CCOCC1,69.1%,91.8%,63.7%,66%,62.8%,77.3%,70.2%,85.5%,77.8%,72.3%
COc1ccc(/C=C/C(=O)C(CC2CCC2)C(=O)/C=C/c2ccc(OC)c(OC)c2)cc1OC,-23% (active),1.54% (active),-13.6% (active),6.65% (active),-72.5% (active),2.31% (active),-16.6% (active),-38.2% (active),-16.7% (active),5.19% (active)
COC(=O)c1cc2c3c(cc(O)c2[nH]1)N(C(=O)C1Cc2cc(OC)c(OC)c(OC)c2N1)CC3CCl (stereo not given),-99.1% (active),1.56% (active),-58.1% (active),-41.3% (active),-99.4% (active),-5.75% (active),-40.6% (active),-74.7% (active),-72.3% (active),-25.1% (active)
Oc1c(CCl)cc(Cl)cc1Cc1cc(Cl)cc(Cc2cc(Cl)cc(CCl)c2O)c1O,44%,7.26% (active),27.9%,40.2%,45.4%,17.1%,62.7%,40.7%,36.1%,27.1%
CN(C)[C@@H]1C(=O)C(C(N)=O)=C(O)[C@@]2(O)C(=O)C3=C(O)c4c(O)cc(CN5CCc6ccccc6C5)c(Cl)c4C[C@H]3C[C@@H]12,-92.2% (active),-73.6% (active),-52.5% (active),-74.4% (active),-82.2% (active),-74.9% (active),-88.9% (active),-84.6% (active),-62% (active),-71.2% (active)
O=[N+]([O-])c1ccc(N=Nc2c(O)c(N=Nc3cc([N+](=O)[O-])cc([N+](=O)[O-])c3O)cc(N=Nc3cc(S(=O)(=O)O)cc4cc(S(=O)(=O)O)cc(O)c34)c2O)cc1,108%,77.7%,101%,102%,112%,101%,106%,102%,105%,92.4%
COc1ccc(-n2nc(C(=O)NCC(=O)O)nc2-c2ccccc2)cc1,111%,93.4%,92.4%,108%,120%,99.3%,107%,97.2%,97.1%,102%
N#CCNc1ccc(C(=O)O)cc1,113%,97.4%,105%,104%,101%,105%,104%,110%,98.4%,110%
C=C1C(=O)O[C@H]2[C@H]1CCC(/C=N/c1ncc(Br)cc1N)=C\CC[C@@]1(C)O[C@@H]21,15.5%,2.64% (active),-9.18% (active),-15.5% (active),-79.3% (active),52.5%,70.3%,25.8%,22%,-12.4% (active)
Cc1cc(NC(=O)CNc2nc(Oc3ccc(F)cc3)nc(-c3ccc(F)cc3)n2)ccc1Cl,112%,89.5%,109%,106%,92.7%,100%,96.9%,109%,101%,104%
COc1ccc(/C=C(/C(=O)N2CCCC2)c2cc(OC)c(OC)c(OC)c2)cc1,17%,12.5%,50.1%,58.5%,5.92% (active),60.1%,18.3%,17.1%,52.4%,2.21% (active)
CN1CCN(C(=O)[C@@]2(C)CC[C@]3(C)CC[C@]4(C)C(=CC[C@@H]5[C@@]6(C)CC[C@H](OC(=O)c7cccnc7)C(C)(C)[C@@H]6CC[C@]54C)[C@@H]3C2)CC1,78.7%,-24.1% (active),60.2%,48.4%,60.3%,85.4%,67.8%,59.8%,58.6%,80.7%
CCOC(=O)c1c(C)nc2c(c1N)CC(=O)N2CCc1ccccc1,9.55% (active),11.7%,49.1%,31.8%,27.1%,24%,15.6%,13.7%,56.6%,18%
Nc1c(C(=O)Nc2cccc3ccccc23)sc2nc3c(cc12)CCCCCC3,14.9%,9.1% (active),75.9%,39.3%,21.8%,45.6%,23.7%,-0.219% (active),68.8%,3.04% (active)
c1ccc2c3c([nH]c2c1)C(c1ccc(C2NCCc4c2[nH]c2ccccc42)cc1)NCC3 (stereo not given),-35.1% (active),-57.6% (active),-50.3% (active),-56.2% (active),33.9%,-29.2% (active),-72.2% (active),-15.5% (active),-41.7% (active),-84.9% (active)
